HADH2 inhib: qHTS Assay for Inhibitors of HADH2 (Hydroxyacyl-Coenzyme A Dehydrogenase, Type II). recombinant HADH2, NADH fluorescence, beta-hydroxybutyryl-CoA. AID 886, 2007. Potency, µM (top dose mostly 57.1 µM), without a hit: top-dose activity change, negative = inhibition, most hits filed as inhibitors. 3.4% of 73,000 active; also: nearly all actives have a fitted effect of over 60% in size
Target sequence (Q99714 whole entry, looked up, one chain of several): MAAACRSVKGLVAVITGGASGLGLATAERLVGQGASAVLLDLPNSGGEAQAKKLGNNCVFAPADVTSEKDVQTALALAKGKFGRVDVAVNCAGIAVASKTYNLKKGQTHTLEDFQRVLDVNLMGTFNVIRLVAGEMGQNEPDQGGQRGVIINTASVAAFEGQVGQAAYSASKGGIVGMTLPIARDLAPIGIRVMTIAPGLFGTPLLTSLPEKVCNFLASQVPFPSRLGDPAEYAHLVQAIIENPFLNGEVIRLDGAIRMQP
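His-tagged recombinant enzyme from E. coli, 20 nM, preincubated 15 min RT with compound; reaction started with 1 mM NAD+ and 90 uM beta-hydroxybutyryl-CoA in 100 mM Tris-HCl pH 9.0. NADH fluorescence (ex 360/em 450) read over 4 min; last-minus-first difference.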
Luciferase inh: qHTS Assay for Inhibitors of Firefly Luciferase. Luciferin 4-monooxygenase (Photinus pyralis), P08659. 2.2% of 72,000 active. AID 411, 2009. purified firefly luciferase, luminescence, 8 min. Potency, µM (series often up to 57.1 µM), inactives show at the highest dose activity change, negative = inhibition, actives largely listed as inhibitors; also: nearly all actives have a fitted effect of over 40% in size
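qHTS concentration-response profiling: light output of P. pyralis luciferase with luciferin and 10 uM ATP, imidazole buffer pH 7.2. Read by luminescence after 8-min room-temperature incubation.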
HSD17B inh: qHTS Assay for Inhibitors of HSD17B4, hydroxysteroid (17-beta) dehydrogenase 4; 3-hydroxyacyl-CoA dehydrogenase type-2 (Homo sapiens), Q99714; recombinant HSD17B10, NADH fluorescence kinetic; Potency, µM (titrated, usually from 57.1 µM), for the others: top-dose activity change, negative = inhibition, hits mostly inhibitors; 7.6% of 75,000 active; AID 893, 2007;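 also: the protocol describes HADH2 (HSD17B10) and not the HSD17B4 of the title; nearly all actives have a fitted effect of over 70% in size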
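His-tagged E. coli-expressed HADH2 at 20 nM in 100 mM Tris-HCl pH 9.0 with 0.01 % Tween-20, preincubated 15 min with compound at room temperature. Reaction with 1 mM NAD+ and 90 uM beta-hydroxybutyryl coenzyme A; NADH fluorescence (360/450 nm) read kinetically over 4 min, last minus first point.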
PK Bst: Pyruvate Kinase; purified pyruvate kinase, luminescence ATP production; ribose 5-phosphate activator present at AC10; Potency, µM; 1.2% of 51,000 active; in the data active = potency below about 11 µM; inconclusive = mostly about 12 µM to 25 µM;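 the screen sought inhibitors and activators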;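 also: scaled between full activation by ribose 5 phosphate and full inhibition by luteolin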
ERK AVP inh: qHTS Assay for Inhibitors of the ERK Signaling Pathway using a Homogeneous Screening Assay. HEK293-V1b, vasopressin-stimulated pERK AlphaScreen. Potency, µM (highest dose often 57.5 µM), inactives show at the top dose activity, negative = inhibition, actives largely listed as inhibitors. 0.99% of 72,000 active; also: nearly all actives have a fitted effect of over 55% in size
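qHTS, compounds titrated on V1b-expressing HEK293 cells. Preincubation 30 min at 37C, vasopressin 25 nM for 5 min, lysis 10 min, bead incubation 5 hr at room temperature.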
ALOX15 inhib: qHTS Assay for Inhibitors of 15-hLO (15-human lipoxygenase). 1.4% of 74,000 active. purified 15hLO-1, xylenol orange hydroperoxide absorbance. Potency, µM (doses to about 57.1 µM), inactives show top-dose activity change, negative = inhibition, usual class: inhibitors; also: nearly all actives have a fitted effect of over 55% in size
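Quantitative HTS in 25 mM Hepes pH 7.5 containing 0.01% Triton X-100: human 15hLO-1 at 40 nM, arachidonic acid at 50 uM, 6 min turnover. Product quantified via ferrous oxidation/xylenol orange, 573:405 nm absorbance ratio.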
* hit, by the source's call; [ ] = another dose, or the depositor's remark. An excerpt weighted towards active compounds, which were near 11% of everything screened. Unless noted, calls follow the shape of the dose curve; as a rule, active = well fitted curve in the direction sought with a large enough effect; inconclusive = small, poorly fitted or top-dose-only effect, or another doubt; inactive = no such curve, though single readings can be large; an effect the other way counts as inactive or inconclusive. Unless noted, % is scaled to controls: 0 for no effect and ±100 for the full control effect; potency is read from the fitted curve at half-maximal effect.

O=C(Cc1cccs1)NCc1cn2ccccc2n1 was read as HADH2 inhib 8.8%, Luciferase inh 0.8%, HSD17B inh 31.6µM* and ALOX15 inhib 7.5%.
`CC(CCN)(CCN)[N+](=O)[O-]` gave HADH2 inhib 11.3%[11.4 µM], Luciferase inh 0.5%[11.4 µM], HSD17B inh -5.2%[11.4 µM], ERK AVP inh 1.5%[11.5 µM] and ALOX15 inhib 5.1%[11.4 µM].
Screening Cc1nc2cnc(N3CCNCC3)nc2n(-c2ccccc2)c1=O returned HADH2 inhib -21.3%, Luciferase inh -0.2%[11.4 µM], HSD17B inh 31.6µM*, ERK AVP inh 5.6% and ALOX15 inhib 11.2%.
Oc1ccc(Cc2nccc3cc(O)c(O)cc23)cc1O was read as HADH2 inhib 0.631µM*, Luciferase inh -1.7%[11.4 µM], HSD17B inh inconclusive, ERK AVP inh -5.8%[11.5 µM] and ALOX15 inhib inconclusive.
Screening COc1ccc2[nH]c(C(=O)O)c(CCNC(C)=O)c2c1 returned HADH2 inhib 25.1µM*, Luciferase inh 0.3%, HSD17B inh 25.1µM*, PK Bst >57, ERK AVP inh 8.8% and ALOX15 inhib -1.7%.
CCN1c2ccccc2NC2N=C(OC)C(c3ccccc3)C21 (configuration not stated) was read as HADH2 inhib 9.0%, Luciferase inh -1.3%, HSD17B inh -3.0%, ERK AVP inh inconclusive and ALOX15 inhib 25.1µM*.
Screening C[C@H]1[C@H](C)CC[C@@]2(C(=O)O)CC[C@]3(C)C(=CC[C@@H]4[C@@]5(C)CC[C@H](O)C(C)(C)[C@@H]5CC[C@@]43C)[C@@H]12 returned HADH2 inhib 0.4% and Luciferase inh 0.4%[11.4 µM].
Screening COC(=O)c1sc2ccccc2c1N returned HADH2 inhib 25.1µM*, Luciferase inh -7.9%, HSD17B inh 25.1µM*, ERK AVP inh -24.9% and ALOX15 inhib inconclusive.
O=C(O)c1ccc(Cl)cc1Cl was read as HADH2 inhib 2.1%, HSD17B inh 5.6%, ERK AVP inh 4.4% and ALOX15 inhib -4.1%.
For COc1ccc(CNc2nc(-c3cccc(NS(C)(=O)=O)c3)nc3ccccc23)c(OC)c1 the results were HADH2 inhib -16.9%, Luciferase inh -6.1%[2.29 µM], HSD17B inh -0.7%, ERK AVP inh -7.6% and ALOX15 inhib -5.6%.
Screening O=C1CCC(=O)N1c1ccc(CSc2nnnn2C2CCCCC2)cc1 returned HADH2 inhib 1.5%, Luciferase inh 0.3%, HSD17B inh 1.9%, ERK AVP inh 15.8µM* and ALOX15 inhib 4.5%.
`COc1ccc(CNC(=O)c2cc(-c3ccc(OC)c(OC)c3)on2)cc1` gave HADH2 inhib 9.9%, Luciferase inh -0.2%, HSD17B inh 11.6%, PK Bst >57, ERK AVP inh -9.5% and ALOX15 inhib -1.2%.
For CCN1C(=O)c2ccc(-c3nc4ccccc4c(=O)o3)cc2C1=O the results were HADH2 inhib -1.2%, Luciferase inh 1.7%, HSD17B inh 20µM*, ERK AVP inh 0.0% and ALOX15 inhib 2.7%.
Cc1cc(OCC(=O)C(C)(C)C)c2c(C)c(C)c(=O)oc2c1 was read as HADH2 inhib 63.5%[11.4 µM], Luciferase inh 3.1%, HSD17B inh inconclusive, ERK AVP inh -7.6% and ALOX15 inhib 5.2%[11.4 µM].
`C=C[C@]1(C)C[C@H](OC(=O)CO)[C@]2(C)C3C(=O)CC[C@]3(CC[C@H]2C)[C@H](C)[C@H]1O` (some centres not stated) gave HADH2 inhib 6.5%[11.4 µM], Luciferase inh 0.7%[11.4 µM], HSD17B inh 9.5%[11.4 µM], ERK AVP inh 22.7%[11.5 µM] and ALOX15 inhib 3.9%[11.4 µM].
Screening COc1cc2oc(-c3ccccc3)cc(=O)c2cc1O returned HADH2 inhib 9.9%, Luciferase inh 0.9%[11.4 µM], HSD17B inh 15.8µM*, ERK AVP inh -7.7% and ALOX15 inhib 6.5%[25.6 µM].
`NCCC[C@@H](CC(=O)N[C@@H]1CCNC[C@H]1C(=O)N[C@H](CC(=O)N[C@@H](CCC(=O)O)CC(=O)O)Cc1ccccc1)NC(=O)C[C@H](Cc1c[nH]c2ccccc12)NC(=O)[C@@H]1CNCC[C@H]1N` gave HADH2 inhib 10.6%.
Screening CCCCNC(=O)CSc1nc2ccc(N3CCOCC3)cc2c(=O)n1CCc1ccccc1 returned HADH2 inhib -0.9%, Luciferase inh -0.4%, HSD17B inh inconclusive, PK Bst >57, ERK AVP inh 16.9% and ALOX15 inhib 25.1µM*.
Screening CC1CCC2C(=O)N3CCCC3C(=O)N2C1c1ccc(Br)cc1 (configuration not stated) returned HADH2 inhib 10.6%[11.4 µM], HSD17B inh 4.7%[11.4 µM], ERK AVP inh 30.8%[11.5 µM] and ALOX15 inhib 5.9%[11.4 µM].
`COc1cc(O)c2c(=O)cc(-c3ccccc3)oc2c1` gave HADH2 inhib -2.8%, Luciferase inh -4.0%[11.4 µM], HSD17B inh 23.4%, ERK AVP inh -26.2% and ALOX15 inhib -2.8%[25.6 µM].
CCn1c(SCC(=O)NCc2ccccc2)nc2ccccc2c1=O was read as HADH2 inhib 8.3%, Luciferase inh 1.6%, HSD17B inh 5.1%, PK Bst >57, ERK AVP inh 6.5% and ALOX15 inhib 5.5%.
CC(=O)N1CCC2(CC1)CCN(C(=O)Nc1cccc(F)c1)CC2 was read as HADH2 inhib 0.3%, Luciferase inh -0.9%[11.4 µM], HSD17B inh -4.3%, ERK AVP inh -21.1% and ALOX15 inhib 5.8%.
CCOC(=O)c1[nH]nc(-c2c(O)cc(C)cc2O)c1-c1csc(C)n1 was read as HADH2 inhib 2.6%, Luciferase inh 0.0%, HSD17B inh -2.8%, PK Bst >57, ERK AVP inh 2.1% and ALOX15 inhib -4.3%.
Screening N=c1c(C(=O)NCc2ccc(F)cc2)cc2c(=O)n3ccccc3nc2n1Cc1ccco1 returned HADH2 inhib 7.7%, Luciferase inh 4.1%, HSD17B inh inconclusive, PK Bst >57, ERK AVP inh -1.6% and ALOX15 inhib -5.3%.
`CCOc1cc(C2Nc3ccccc3C(=O)N2c2ccccc2)ccc1O` (configuration not stated) gave HADH2 inhib -1.5%, Luciferase inh -2.6%, HSD17B inh 31.6µM*, PK Bst >57, ERK AVP inh -14.7% and ALOX15 inhib -1.9%.
`COc1ccc(C2Nc3ccccc3C(=O)N2O)cc1OC` (configuration not stated) gave HADH2 inhib -3.2%, Luciferase inh -1.5%, HSD17B inh -2.7%, PK Bst >57, ERK AVP inh 17.8% and ALOX15 inhib -8.6%.
